Bioassay records as filed in PubChem.
Pf growth 96h: inhibits malaria parasite growth, 96 h | P. falciparum luciferase reporter growth, 96 h | Potency, µM (highest dose often 28.7 µM), hits mostly inhibitors | 320,000 compounds, 6.9% hits | AID 504834
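Two parasite generations (96 h, 37 C, 5% CO2) of compound exposure in infected erythrocytes (0.05% parasitemia, 2% hematocrit). Luciferase-reporter P. falciparum; decreased luminescence indicates inhibited growth, aimed at apicoplast-acting delayed death.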
Pf growth 48h: inhibits P. falciparum growth in the first generation, 48 h; P. falciparum luciferase growth in erythrocytes, 48 h; Potency, µM (series often up to 28.7 µM), usual class: inhibitors; 310,000 compounds, 5.9% hits
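In quantitative HTS format, infected erythrocytes bearing luciferase-reporter parasites were treated for a single generation at 37 C. Luminescence after adding detection reagent served as the growth measure.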
LmPK inhibitor: inhibitors of Leishmania mexicana pyruvate kinase | Q27686 | 290,000 compounds, 0.37% hits | purified LmPK, Kinase-Glo ATP luminescence, 1 h | AID 1721 | Potency, µM (doses to about 57.5 µM), usual class: inhibitors
Target sequence (Q27686 whole entry, looked up): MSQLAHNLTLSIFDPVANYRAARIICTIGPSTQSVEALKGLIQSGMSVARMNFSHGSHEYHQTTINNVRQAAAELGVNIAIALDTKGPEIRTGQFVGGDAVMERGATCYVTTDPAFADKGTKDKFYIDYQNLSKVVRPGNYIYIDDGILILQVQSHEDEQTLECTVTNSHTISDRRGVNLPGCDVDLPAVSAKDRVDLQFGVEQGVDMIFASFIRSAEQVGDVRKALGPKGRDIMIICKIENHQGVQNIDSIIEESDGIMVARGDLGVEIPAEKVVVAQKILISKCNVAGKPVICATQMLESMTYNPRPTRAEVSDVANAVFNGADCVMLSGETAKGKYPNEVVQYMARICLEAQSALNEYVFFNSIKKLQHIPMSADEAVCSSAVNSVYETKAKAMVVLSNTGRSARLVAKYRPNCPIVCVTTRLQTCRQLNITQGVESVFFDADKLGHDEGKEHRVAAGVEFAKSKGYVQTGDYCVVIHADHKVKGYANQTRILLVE
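Purified LmPK (0.1 nM) with 0.5 mM PEP and 0.1 mM ADP in imidazole buffer pH 7.2 with MgCl2/KCl, 1 h at room temperature. ATP formed was read by luciferase luminescence and normalized to no-enzyme and uninhibited controls.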
Shiga toxin inh: blocks Shiga toxin action in Vero cells; inhibition, % at 38.7 µM; 290,000 compounds, 9.2% hits; Vero cells, Shiga toxin protein synthesis inhibition reporter; in the data active = inhibition mostly above about 28%, no sharp cut-off; inactive = mostly below about 43%
Cycloheximide cs: counter-screen for Shiga toxin inhibitors: cycloheximide protein synthesis inhibition; cell reporter, cycloheximide protein synthesis inhibition counterscreen; max response, %; 300,000 compounds, 12% hits; AID 2314; in the data active = max response mostly above about 13%, no sharp cut-off; inactive = mostly below about 14%; also: read at 38.3 µM for the half of the compounds with a filed dose
Of the large screens only hits and unclear results are named; the others gave an inactive call; ! = repeats disagree. Most compounds without a hit are left out; they make up all but 22% or so of the library. Unless noted, calls follow the shape of the dose curve; as a rule, active = well fitted inhibition curve with a large enough effect; inconclusive = small, poorly fitted or top-dose-only effect, or another doubt; inactive = no such curve, though single readings can be large or run the other way.

CCCN1C(=O)/C(=C/c2c(N3CCNC(=O)C3CC(=O)OC)nc3c(C)cccn3c2=O)SC1=S (stereo not given)	Pf growth 96h inconclusive, Pf growth 48h inconclusive
CN(C(=O)c1cccc(C#CC(C)(C)O)c1)C1CCCN(Cc2ccccc2F)C1 (stereo not given)	none
CNC(=O)c1cc2cc(Br)ccc2s1	Pf growth 96h inconclusive
COc1ccc(Cl)cc1NC(=O)Nc1cnccn1	Pf growth 96h inconclusive, Pf growth 48h inconclusive
O=[N+]([O-])c1ccccc1OCc1nc(-c2cccs2)no1	Shiga toxin inh 179, Cycloheximide cs 61
Cc1sc2c(c1C)CN(CCN1CCOCC1)CN2C(=O)c1ccccc1	Cycloheximide cs 20
CC(=O)NC(=S)Nc1ccccc1F	none
O=[N+]([O-])c1ccc(N/N=C/c2ccccc2)c(F)c1	Shiga toxin inh 63, Cycloheximide cs 74
O=C(Cc1cccs1)N1CCN=C1SCc1cccc(F)c1	none
Cc1ccc(S(=O)(=O)NCCNC(=O)c2cc(OCC(F)(F)F)ccc2OCC(F)(F)F)cc1	Pf growth 96h inconclusive, Pf growth 48h inconclusive
O=[N+]([O-])c1cccc(NC(=S)Nc2nc(-c3ccc(Cl)cc3Cl)cs2)c1	Pf growth 48h 5.86µM
CCOc1ccc(S(=O)(=O)N2CCCC(C(=O)N3CCCC3)C2)cc1 (stereo not given)	none
CCN(CCCNC(=O)CN(C)S(=O)(=O)c1cccc2nsnc12)c1ccccc1	Pf growth 96h 12µM, Pf growth 48h inconclusive
O=C(NCCc1ccccc1)c1cccc(N2CCCC2=O)c1	Pf growth 96h inconclusive, Shiga toxin inh 30, Cycloheximide cs 33
CCS(=O)(=O)N1CCC(C(=O)Nc2cccc(F)c2)CC1	Pf growth 96h inconclusive
Cc1cc(NC(=O)c2cc(-c3cccc(OCC(C)C)c3)nc3ccccc23)no1	Pf growth 96h 2.3µM, Pf growth 48h inconclusive
Cc1cc(NS(=O)(=O)c2ccc(N3C(=O)C4C5C=CC(C5)C4C3=O)cc2)nc(C)n1 (stereo not given)	Pf growth 96h inconclusive, Cycloheximide cs 14
CC(=O)c1ccc(S(=O)(=O)N2CCN(c3nn(C)c(=O)n(C)c3=O)CC2)cc1	none (no result: LmPK inhibitor, Shiga toxin inh, Cycloheximide cs)
c1ccc(N2CCN(c3c4c(nc5ncnn35)CCC4)CC2)cc1	Pf growth 96h inconclusive
COCCNC(=O)/C(C#N)=C/c1cccs1	Cycloheximide cs 14
O=C(/C=C/c1cccc([N+](=O)[O-])c1)N1CCN(Cc2ccc3c(c2)OCO3)CC1	none
COc1ccc2c(c1OC)C(=O)N1c3cccc(Cl)c3C(=O)OC21 (stereo not given)	Pf growth 96h inconclusive
O=S(=O)(c1ccc(Cl)cc1)N1CCN(C(=S)NCC2CCCO2)CC1 (stereo not given)	Pf growth 48h 0.928µM
CCn1c(CC(=O)Nc2ccc(C)cc2)nnc1SCC(=O)N1CCOCC1	none
COc1cccc(NC(=O)c2ccc3c(c2)OCO3)c1	Pf growth 96h 9.3µM, Shiga toxin inh 63, Cycloheximide cs 32
Oc1ccc(-c2cn3c(n2)SCC3)cc1O	Pf growth 96h inconclusive, LmPK inhibitor inconclusive (no result: Pf growth 48h)
CN1C(=O)CCC1c1cccnc1 (stereo not given)	Pf growth 96h 1.1µM (no result: LmPK inhibitor, Shiga toxin inh, Cycloheximide cs)
COc1ccc(N2CCN(C(=O)CN(c3ccc(OC)cc3)S(=O)(=O)c3ccccc3)CC2)cc1	Pf growth 48h 11.7µM
CCCN1CCc2c(sc(NC(=O)c3ccc(S(=O)(=O)N4CCN(C(=O)OCC)CC4)cc3)c2C(N)=O)C1	Pf growth 96h inconclusive, Pf growth 48h 10.4µM
COc1cc(CNc2ccc(CNc3ncn[nH]3)cc2)cc(Cl)c1OCc1ccccc1	Pf growth 96h inconclusive, Pf growth 48h inconclusive
O=C(NC1CCCCCC1)C(=S)NCCc1ccccc1	Pf growth 96h 10µM
O=C(Nc1nc(-c2ccccn2)cs1)c1cccc(S(=O)(=O)N2CCOCC2)c1	Pf growth 96h inconclusive, Pf growth 48h 1µM (no result: LmPK inhibitor, Shiga toxin inh, Cycloheximide cs)
O=C(COC(=O)C1CC(O)CN1S(=O)(=O)c1ccc(Cl)cc1)c1cccc(Cl)c1 (stereo not given)	none
Cc1cc(C(=O)Nc2ccc(Br)cc2F)n(-c2ccccc2)n1	none
CC(=O)c1ccccc1C(=O)N1CCCC(C(=O)c2ccc(C(F)(F)F)cc2)C1 (stereo not given)	Shiga toxin inh 70.0, Cycloheximide cs 54.3
CCN(C(=O)CSc1ncccn1)c1c(N)n(Cc2ccccc2)c(=O)[nH]c1=O	Pf growth 48h inconclusive (no result: LmPK inhibitor, Shiga toxin inh, Cycloheximide cs)
O=C(C#Cc1ccccc1)Nc1cccc(F)c1	Pf growth 48h inconclusive, Shiga toxin inh 127.9, Cycloheximide cs 59.6
C/C(=N\NC(=O)C(=O)Nc1c(C)n(C)n(-c2ccccc2)c1=O)c1ccncc1	none
COc1ccc(C(CCNC(C)c2ccccc2)C(C)C)cc1 (stereo not given)	Pf growth 96h 9.28µM, Pf growth 48h 9.28µM
CC1CCCCN1S(=O)(=O)c1ccc(N(C(=O)c2cnccn2)C(C(=O)NC2CCCC2)c2cccs2)cc1 (stereo not given)	Pf growth 96h inconclusive, Pf growth 48h 13µM
COC(=O)N/N=C/c1ccc(-c2cccc(Cl)c2)o1	Shiga toxin inh 55, Cycloheximide cs 33
COc1ccc(CNC(=O)c2oc3ccc(S(=O)(=O)N4CCOCC4)cc3c2C)cc1	Pf growth 96h inconclusive, Pf growth 48h 11.7µM
O=C(c1ccccc1)N1CCN(c2ncnc3c(-c4ccccc4)nsc23)CC1	none
Cc1nc(C)c(-c2csc(NCc3ccccc3)n2)s1	Pf growth 48h inconclusive, Cycloheximide cs 32.6
C#C[C@]1(OC(C)=O)CCC2C3CCC4=CC(=O)CC[C@@H]4C3CC[C@@]21C (stereo not given in full)	none
Cc1ccc(S(=O)(=O)N2CCN(C(=O)C(C)Cn3cncn3)CC2)cc1 (stereo not given)	none
Cc1c(C(=O)NCc2ccc3c(c2)OCO3)oc2ccc(S(=O)(=O)N3CCCCC3)cc12	Pf growth 96h inconclusive, Pf growth 48h 10.4µM
Cc1ccsc1CN(C)C(=O)CN1C(=O)NC2(CCCc3ccccc32)C1=O (stereo not given)	Pf growth 96h 12µM, Pf growth 48h inconclusive (no result: LmPK inhibitor, Shiga toxin inh, Cycloheximide cs)
Cc1nnc(SCc2cccc3ccccc23)s1	Shiga toxin inh 71, Cycloheximide cs 52
O=C(Cc1ccc(Cl)cc1)SCc1ccccc1	none (no result: LmPK inhibitor, Shiga toxin inh, Cycloheximide cs)
Cc1ccsc1C(=O)NNC(=O)c1ccncc1	none (no result: LmPK inhibitor, Shiga toxin inh, Cycloheximide cs)
O=C(Cc1cccc(C(F)(F)F)c1)OCN1C(=O)c2ccccc2C1=O	none
COc1ccc2c(c1)c1nnc(SCC(=O)N3CCCCC3C)nc1n2C (stereo not given)	Pf growth 96h 8.28µM
CC(C)Cc1nc2ccc(N)cc2[nH]1	Pf growth 48h inconclusive
CC(C)(C)C(=O)Nc1ccc(NC(=O)C(C)(C)C)cc1	none
O=C(/C=C/c1cc(Br)ccc1O)c1ccco1	none
O=C(COc1ccc([N+](=O)[O-])cc1)N1CCN(c2nnc(-c3ccccc3)c3ccccc23)CC1	none
O=C(NNC(=O)C1C2CCC(C2)C1C(=O)O)c1ccc(Br)o1 (stereo not given)	Shiga toxin inh 76, Cycloheximide cs 42
COC(=O)Cc1c(C)c2ccc(OC(=O)c3ccco3)cc2oc1=O	none
CCOC(=O)[C@@H]1[C@H]2COc3ccccc3[C@@H]2N2C(=O)N(c3ccc(F)cc3)C(=O)[C@@]12C	none
CC1=C(C(=O)Nc2ccc(F)c(F)c2)C(c2cccs2)NC(=S)N1 (stereo not given)	none
Cc1cccc(C)c1N1CCN(C(=O)Nc2ccc3c(c2)OCCO3)CC1	Shiga toxin inh 55.6, Cycloheximide cs 45.3
CCOc1ccc(CCNC(=O)CCn2cccc2)cc1OCC	Pf growth 96h 1.7µM, Pf growth 48h inconclusive
